Bioassay records (PubChem BioAssay)
FBPA Giardia inh = inhibitors of Giardia lamblia fructose-1,6-bisphosphate aldolase; A8B2U2; purified Giardia FBPA; Potency, µM (doses to about 59.6 µM), inactives show at the highest dose activity, negative = inhibition, most hits filed as inhibitors; actives 0.71% (n = 290,000); note: potency is the fitted concentration of half-maximal effect; % is set by controls: 0 for no effect and ±100 for the full control effect; nearly all actives have a fitted effect of over 55% in size
Target sequence (A8B2U2 whole entry, looked up): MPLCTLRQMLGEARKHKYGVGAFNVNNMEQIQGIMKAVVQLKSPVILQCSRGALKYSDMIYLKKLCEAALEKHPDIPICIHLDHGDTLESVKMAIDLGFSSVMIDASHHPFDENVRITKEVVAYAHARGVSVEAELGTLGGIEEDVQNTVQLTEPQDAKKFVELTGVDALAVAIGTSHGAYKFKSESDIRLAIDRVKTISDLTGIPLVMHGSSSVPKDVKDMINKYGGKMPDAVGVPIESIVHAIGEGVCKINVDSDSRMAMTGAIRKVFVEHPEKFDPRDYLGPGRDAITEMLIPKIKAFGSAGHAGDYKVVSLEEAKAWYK
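40 nM FBPA preincubated 10 min at RT with compound (up to 57.5 uM final), then substrate plus GAPDH/TPI/NAD/arsenate coupling and diaphorase/resazurin added. Fluorescence read after 20 min at RT, 525/598 nm.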
Cycloheximide cs = counter-screen for Shiga toxin inhibitors: cycloheximide protein synthesis inhibition; cell reporter, cycloheximide protein synthesis inhibition counterscreen; max response, %; actives 12% (n = 300,000); AID 2314; in the data active = max response mostly above about 13%, no sharp cut-off; inactive = mostly below about 14%; note: read at 38.3 µM for the half of the compounds with a filed dose; 0% is about no effect
NS1 function inh = blocks influenza NS1 protein function; actives 0.4% (n = 270,000); AID 2326; Potency, µM (highest dose often 46.1 µM), for the others: at the top dose activity, positive = more growth; calls by dose curve; note: potency is the fitted concentration of half-maximal effect; actives are rising curves; nearly all actives have a fitted effect of over 50% in size
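Recovery from NS1-induced slow growth read by OD600 in budding yeast switched to galactose assay medium (pH 6.0, -URA) at 1:100 dilution. Compound 23 nl per well; the matching strain lacking NS1 serves as control.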
Pf growth 96h = P. falciparum growth inhibition at 96 hours; Potency, µM (series often up to 28.7 µM), for inactives: top-dose activity change, negative = inhibition, actives largely listed as inhibitors; P. falciparum luciferase reporter growth, 96 h; AID 504834; actives 6.9% (n = 320,000); note: potency is the fitted concentration of half-maximal effect; % is set by controls: 0 for no effect and ±100 for the full control effect
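Plates of compound plus infected erythrocytes (2% hematocrit, 0.05% parasitemia final) incubate 96 hours, 37 C, 5% CO2. Detection reagent added; reduced luminescence from the parasites' luciferase reporter flags inhibition.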
Shiga toxin inh = blocks Shiga toxin action in Vero cells. Vero cells, Shiga toxin protein synthesis inhibition reporter. inhibition, % at 38.7 µM. actives 9.2% (n = 290,000). AID 2315; in the data active = inhibition mostly above about 28%, no sharp cut-off; inactive = mostly below about 43%; note: 0% is about no effect
Pf growth 48h = P. falciparum growth inhibition at 48 hours (one generation); P. falciparum luciferase growth in erythrocytes, 48 h; Potency, µM (titrated, usually from 28.7 µM), for the others: at the top dose activity change, negative = inhibition, usual class: inhibitors; actives 5.9% (n = 310,000); note: potency is the fitted concentration of half-maximal effect; % is set by controls: 0 for no effect and ±100 for the full control effect
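First compound was added to culture medium, then infected red cells at 0.1% parasitemia and 2% hematocrit (final). After incubation at 37 C under 5% CO2, luciferase detection reagent was dispensed and light output recorded.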
Numbers without * were called inactive; i = inactive; ? = inconclusive; nt = not tested or not shown; [ ] = another dose, or the depositor's remark. Only some compounds are listed: those with a hit (about 21% of all), similar ones and a draw of the others. Unless noted, calls come from the whole dose curve; as a rule, active = well fitted curve in the direction sought with a large enough effect; inconclusive = small, poorly fitted or top-dose-only effect, or another doubt; inactive = no such curve, though single readings can be large; an effect the other way counts as inactive or inconclusive.

SMILES	FBPA Giardia inh	Cycloheximide cs	NS1 function inh	Pf growth 96h	Shiga toxin inh	Pf growth 48h
CNC(=O)c1c(NC(=O)c2ccc(S(=O)(=O)N3CCCC3)cc2)sc2c1CCN(C(C)C)C2	?	1	?	?	-23	2.6µM*
CC1CN(c2nc(-c3ccc(Br)cc3)nnc2-c2ccccc2)CC(C)N1 (stereo not drawn)	0%	1	-3%	8.3µM*	-6	?
CC(C)(C)n1nc2c(c1NC(=O)Cc1ccc(F)cc1)CSC2	-3%	-8	10%	10µM*	-15	nt
Cc1ccc(C(=O)Nc2cccc(C(=O)N/N=C/c3ccc(F)cc3)c2)cc1	-5%	27*	14%	?	58*	53%
Cc1cc(NC(=O)CSCC(=O)OCc2nnc(-c3ccccc3)o2)no1	nt	16*	0%	26%	30	22%
ClCc1nnc(-c2cc3c(s2)CCCC3)o1	-2%	50*	nt	10µM*	67*	?
CC(C)=NO[C@@H](C)c1cn([C@@H]2COC[C@@H]2O)nn1	-1%[12.9 µM]	nt	nt	nt	nt	nt
CCN(CC(=O)NC1CCCC1)S(=O)(=O)c1ccc(F)cc1	11%	5	6%	3%	1	?
CCCC[C@@H]1C[C@H]1C(NC(=O)c1ccc(C(F)(F)F)cc1)c1ccc(C(=O)OC)cc1 (stereo partly drawn)	2%	nt	nt	nt	nt	nt
Cc1cc(Cl)ccc1OCCCC(=O)OCC(=O)c1c(N)n(C)c(=O)n(C)c1=O	-11%	-3	-2%	23%	-9	?
C=CCC(C)(NCc1ccccc1)C(=O)OCC (stereo not drawn)	7%	nt	nt	nt	nt	nt
COc1ccc(S(=O)(=O)Nc2ccc(S(=O)(=O)Nc3nccs3)cc2)cc1	7%	-1	-12%	15%	1	5.2µM*
Cn1c(-c2cccs2)nc2ccccc21	-1%	35*	nt	-7%	125*	255%
COC(=O)C1(CC(C)C)C=C2C(=C(c3ccccc3)C(=O)C2C)CN1 (stereo not drawn)	-15%	nt	nt	nt	nt	nt
C/C(=N/NC(=O)c1cc2ccccc2cc1O)c1ccco1	nt	14	0%	14%	20	?
O=C(NCc1nc(-c2ccc(Cl)cc2)no1)c1ccc2c(c1)OCO2	-5%	-7	-28%	15%	-10	6%
O=C(O)CC1(CC(=O)N2CCC(C(=O)O)CC2)CCCC1	8%	-5	1%	-20%	-1	20%
O=C(COC(=O)/C=C/c1cccc(C(F)(F)F)c1)NCc1cccs1	nt	nt	nt	-15%	nt	-1%
Cc1cc(F)c(Nc2ncnc3cc(OCc4ccccc4)ccc23)cc1O	-6%	4	nt	nt	17	nt
O=c1cccccc1NN=C1CCCCC1	?	35*	-5%	110%	80*	?
CCOC(=O)N1CCC(N2CC34C=CC(O3)C(C(=O)Nc3ccc(F)cc3)C4C2=O)CC1 (stereo not drawn)	3%	-1	-20%	15µM*	-12	nt
CCN(CC)Cc1c[nH]c2ccccc12	-2%	28	-9%	8.3µM*	59	?
CCOC(=O)c1c(CN2CCOCC2)n(-c2ccccc2)c2cc(Br)c(O)c(CN(C)C)c12	-13%	-2	7%	2.6µM*	-17	13µM*
CN(CCCN1c2ccccc2CCc2ccccc21)CC(=O)c1ccc(Cl)cc1	-4%	15	nt	15µM*	12	-99%
O=C(CCc1nnc2ccc(NCc3ccco3)nn12)N1CCN(c2ccc(F)cc2)CC1	4%	-7	1%	-18%	-9	-11%
SMILES	FBPA Giardia inh	Cycloheximide cs	NS1 function inh	Pf growth 96h	Shiga toxin inh	Pf growth 48h
Cn1nccc1C(=O)OCC(=O)Nc1nc(-c2ccccc2)cs1	-15%	24*	-50%	24%	54	78%
O=c1[nH]c(SCc2cccc(Cl)c2)nc2[nH]ncc12	-1%	20*	2%	-4%	17	5%
Cc1ccc2c(c1)N(S(=O)(=O)c1ccc(F)cc1)C(C(C)(C)C)CO2 (stereo not drawn)	-2%	10	-25%	0%	10	13µM*
Cc1cc(C)n(Cc2ccc(Cl)cc2Cl)c(=O)c1S(=O)(=O)c1ccccc1	-30%	11*	2%	?	8	13µM*
CC1O[C@@H](O[C@H](C)CC[C@@H](C)O)C(O)C[C@H]1O (stereo partly drawn)	nt	nt	nt	29%	nt	4%
COC(=O)CC1C(=O)NCCN1C(=O)CSc1nnnn1-c1ccc(OC)cc1 (stereo not drawn)	5%	-3	nt	-22%	-14	-6%
Cc1c(NC(=S)NC(NC(=O)C(C)C)C(Cl)(Cl)Cl)c(=O)n(-c2ccccc2)n1C (stereo not drawn)	3%	9	-3%	?	-19	?
O=C(c1cccc(F)c1)N1CCC2(CCN(Cc3ccncc3)CC2)CC1	4%	nt	nt	nt	nt	nt
O=C(NCC1CCCN(C(=O)CN2CCCCC2)C1)c1ccccc1Cl (stereo not drawn)	4%	26*	0%	18%	31	8%
Cc1cnc2cc(Cl)c(Cl)cc2n1	8%	-4	13%	?	-3	-15%
Fc1ccc(-[n+]2nc(Nc3ccccc3)sc2-c2ccc(OCc3ccccc3)cc2)cc1	16%	0	15%	?	-1	-97%
COc1ccc(-n2c(C)c(C)c3c(NCCCO)ncnc32)cc1	-8%	43*	1%	9%	71*	17%
O=C(O)C(CC1CCCCC1)N1CCS(=O)(=O)CC1 (stereo not drawn)	4%	3	nt	?	-13	i
CCc1cc2c(=O)c(-c3cscn3)coc2cc1OC	-3%	17	-6%	19%	101*	0%
CC(=O)c1cc2c(ccc3ccccc32)oc1=O	6%	2	-12%	2.3µM*	-3	10%
O=C(C1CC1)N1c2ccccc2Sc2ccccc21	14%	-2	-6%	26%	-16	12µM*
COc1ccc(/C=N/NC(=O)c2ccc(Cn3cc([N+](=O)[O-])cn3)o2)cc1O	2%	13	14%	nt	10	18%
CC1CCc2c(sc(NC(=O)c3ccco3)c2C(=O)O)C1 (stereo not drawn)	-7%	40*	-108%	21%	126*	15%
Cc1ccc(NC(=O)Cn2cccc2)cc1	4%	5	nt	22%	20	25%
CC(=O)c1c(O)cc(C)n(Nc2nc(C)cc(C)n2)c1=O	?	13	-83%	?	28	12µM*
CCCN1CCC(=O)N(CCO)CC1	-9%	-1	35%	1%	-3	-11%
CC(C)(C)OC(=O)N/N=C/c1c[nH]c2ccccc12	3%	56*	-4%	18%	73*	2%
CC1(C)CC(=O)C(C=Nc2cccnc2)=C(O)C1	3%	17	-3%	7%	3	33%
CCOC(=O)/C(C#N)=N/Nc1ccccc1C(=O)O	1%	-3	-4%	10µM*	1	?
CC(C)C[C@@H](CC(=O)N[C@@H](CCC(=O)O)CC(=O)O)NC(=O)[C@@H]1CCCC[C@H]1NC(=O)C[C@H](CCCN)NC(=O)C[C@H](Cc1c[nH]c2ccccc12)NC(=O)[C@@H]1CNCC[C@H]1N	1%	nt	nt	nt	nt	nt
